Test results: PubChem BioAssay (EPA / NIEHS)
Records with an inconclusive call do not appear. The source made the active and inactive calls. The calls were made as follows: active = hit-call score of the fitted dose curve at least 0.9, where 1 is the maximum; inconclusive = response in the unintended direction; inactive = score below 0.9.

Biological target: Cellular tumor antigen p53 (Homo sapiens) (UniProt P04637)
Test: TOX21_p53_BLA_p2_ratio: Tox21 HCT-116 p53 Agonism Beta-lactamase Assay, Ratio, Phase 2 (AID 2283592)
How it was run: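 HCT-116 cells with p53-responsive beta-lactamase reporter, 4000 cells/well, preincubated 5 h, then compound in DMSO (217-fold dilution) for 16 h at 37C. CCF4-AM substrate 2 h at room temperature; 460/530 nm emission ratio fitted upward versus DMSO.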

Cellular tumor antigen p53 (Homo sapiens), sequence (P04637 whole entry, looked up): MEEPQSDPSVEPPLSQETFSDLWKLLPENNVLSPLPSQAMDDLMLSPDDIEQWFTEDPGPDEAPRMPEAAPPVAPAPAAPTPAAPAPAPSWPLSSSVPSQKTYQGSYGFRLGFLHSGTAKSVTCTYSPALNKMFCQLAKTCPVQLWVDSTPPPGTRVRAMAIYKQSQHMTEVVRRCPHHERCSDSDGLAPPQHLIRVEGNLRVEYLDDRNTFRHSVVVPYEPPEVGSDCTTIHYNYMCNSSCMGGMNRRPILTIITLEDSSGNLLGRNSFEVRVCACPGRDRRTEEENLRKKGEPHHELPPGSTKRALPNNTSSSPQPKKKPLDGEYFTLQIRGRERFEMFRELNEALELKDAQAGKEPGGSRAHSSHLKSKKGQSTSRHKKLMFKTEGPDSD

| Compound | outcome |
| --- | --- |
| Nc1cc(C(=O)O)c(O)c(S(=O)(=O)O)c1 | inactive |
| Cc1cccc(C)c1NC(=O)NC1=CCCN1C | inactive |
| CCC(=O)Nc1ccc(O)cc1 | inactive |
| N[C@@H](C(=O)N[C@@H]1C(=O)N2C(C(=O)O)=C(Cl)CC[C@H]12)c1ccccc1 | inactive |
| O=C(Oc1ccccc1C(=O)O)c1ccccc1O | inactive |
| Cc1scc2c1N(C(=O)CN1CCN(C)CC1)c1ccccc1NC2=O | inactive |
| NC(CO)C(=O)NNCc1ccc(O)c(O)c1O (stereo not drawn) | inactive |
| Oc1ccc(C(O)CNCCCCCCNCC(O)c2ccc(O)c(O)c2)cc1O (stereo not drawn) | inactive |
| NCC1CCC(C(=O)Oc2ccc(CCC(=O)O)cc2)CC1 (stereo not drawn) | inactive |
| C=CCCCCCC | inactive |
| CC1(C)O[C@@H]2C[C@H]3[C@@H]4CCC5=CC(=O)CC[C@]5(C)[C@@]4(F)[C@@H](O)C[C@]3(C)[C@]2(C(=O)CCl)O1 | inactive |
| O=C1c2ccccc2C(=O)N1CO | inactive |
| COc1cc(C(=O)N2CCCCCCC2)cc(OC)c1OC | inactive |
| CCN1CCCC1CNC(=O)c1cc(S(N)(=O)=O)ccc1OC (stereo not drawn) | inactive |
| CN(C)CCC(O)(c1ccccc1)c1ccccc1Cl (stereo not drawn) | inactive |
| CCN1CCN(C(=O)N[C@@H](C(=O)N[C@@H]2C(=O)N3C(C(=O)O)=C(CSc4nnnn4C)CS[C@H]23)c2ccc(O)cc2)C(=O)C1=O | inactive |
| Cc1cc(N)c(S(=O)(=O)O)cc1Cl | inactive |
| CC(C)C(=O)OCC(C)(C)C(O)C(C)C (stereo not drawn) | inactive |
| COC(=O)CC[C@H](N)C(=O)O | inactive |

| Compound | outcome |
| --- | --- |
| CC(=O)OCC1=C(C(=O)O)N2C(=O)[C@@H](NC(=O)Cc3ccccc3)[C@H]2SC1 | inactive |
| CC(C)(C)NCC(O)COc1cccc2c1CCC(=O)N2 (stereo not drawn) | inactive |
| FC(F)(F)c1ccccc1-n1ccnc1 | inactive |
| CN1CCN(c2cc3c(cc2F)c(=O)c(C(=O)O)cn3-c2ccc(F)cc2)CC1 | inactive |
| CC1(C)S[C@@H]2[C@H](NC(=O)[C@@H](NC(=O)N3CCNC3=O)c3ccccc3)C(=O)N2[C@H]1C(=O)O | inactive |
| CCN(CCO)CCCC(C)Nc1ccnc2cc(Cl)ccc12 (stereo not drawn) | inactive |
| COCc1ccc(COC)cc1 | inactive |
| O=C(c1ccc(Cl)cc1)c1ccc(Cl)cc1 | inactive |
| CC(=O)Nc1ccc(OCC(O)CNC(C)C)cc1 (stereo not drawn) | inactive |
| CC(C)c1ccccc1C(C)C | inactive |
| Cc1cccc(C(=O)O)c1[N+](=O)[O-] | inactive |
| C[C@@H](c1ncncc1F)[C@](O)(Cn1cncn1)c1ccc(F)cc1F | inactive |
| CC(C)(C)c1nnc(NS(=O)(=O)c2ccccc2)s1 | inactive |
| CCN(CC)CC(=O)Nc1c(C)cccc1C | inactive |
| CC(C)(C)NSc1nc2ccccc2s1 | inactive |
| Nc1cccc2c(=O)[nH][nH]c(=O)c12 | inactive |
| Cc1ccccc1N1C(=O)c2cc(S(N)(=O)=O)c(Cl)cc2NC1C (stereo not drawn) | inactive |
| CC(=O)OCC(=O)[C@@]1(O)[C@H](C)C[C@H]2[C@@H]3C[C@H](F)C4=CC(=O)C=C[C@]4(C)[C@H]3[C@@H](O)C[C@@]21C | inactive |
| COCCOC(=O)CC#N | inactive |
